# IMPase Li cell: membrane-permeable IMPase blocker, potentiated with lithium; 210,000 compounds, 0.35% hits; Potency, µM (highest dose often 59.4 µM), usual class: inhibitors; CHO-M1 cells, IP1 TR-FRET (IP-One), carbachol + lithium; active = well fitted curve in the direction sought with a large enough effect; inconclusive = small, poorly fitted or top-dose-only effect, or another doubt; inactive = no such curve, though single readings can be large; an effect the other way counts as inactive or inconclusive;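 also: IP1 builds up when IMPase is blocked and the TR-FRET signal falls; nearly all actives have a fitted effect of over 50% in size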
#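 Concentration–response in CHO-M1 cells, lithium-potentiated; 30 min at 37C. IP1 detected by competitive TR-FRET after 10 min lysis at RT. Hill-fitted AC50.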
# IMPase inh: IMPase inhibition in cells; CHO-M1 cells, IP1 accumulation, HTRF TR-FRET ratio; inhibition (IP1 accumulation), % at 46.1 µM; 120,000 tested, under 10 active; AID 901; active = well fitted curve in the direction sought with a large enough effect in the signal ratio, not every such curve was filed as active; inconclusive = small, poorly fitted or top-dose-only effect, or a change in a side signal; inactive = no such curve, though single readings can be large or run the other way; the % refers to the signal ratio;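 also: cells stimulated with carbachol in lithium chloride buffer; higher means more IMPase inhibition seen as more IP1 and lower FRET ratio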
#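 The IP-One HTRF competitive assay in carbachol-stimulated CHO-M1 cells quantifies cellular IP1. Compounds spanned up to 46 uM final, and activity is expressed as AC50 from concentration-response fits of the ratio and donor data.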
# NPSR antagonist: antagonists of human neuropeptide S receptor cAMP signaling | CHO-NPSR cells, cAMP TR-FRET, antagonist mode | Potency, µM (highest dose often 38.3 µM), most hits filed as inhibitors | 220,000 compounds, 1% hits | AID 1461; active = well fitted curve in the direction sought with a large enough effect; inconclusive = small, poorly fitted or top-dose-only effect, or another doubt; inactive = no such curve, though single readings can be large; an effect the other way counts as inactive or inconclusive; also: nearly all actives have a fitted effect of over 50% in size
# Target sequence (Q6W5P4 whole entry, looked up): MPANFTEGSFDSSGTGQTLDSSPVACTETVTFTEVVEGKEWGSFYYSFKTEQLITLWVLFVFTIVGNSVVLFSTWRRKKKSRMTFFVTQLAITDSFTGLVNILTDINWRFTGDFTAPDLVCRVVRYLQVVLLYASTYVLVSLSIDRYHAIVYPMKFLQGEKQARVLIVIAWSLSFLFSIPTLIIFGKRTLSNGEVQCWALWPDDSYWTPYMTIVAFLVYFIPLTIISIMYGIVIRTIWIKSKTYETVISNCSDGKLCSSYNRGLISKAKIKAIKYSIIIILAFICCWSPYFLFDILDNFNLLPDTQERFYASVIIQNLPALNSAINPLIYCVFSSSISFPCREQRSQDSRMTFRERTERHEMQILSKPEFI
# HPGD block: inhibitors of human 15-hydroxyprostaglandin dehydrogenase (HPGD). 150,000 compounds, 4.3% hits. AID 894. purified HPGD, NADH fluorescence kinetic, PGE2 substrate. Potency, µM, actives largely listed as inhibitors. P15428
#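 NADH formation kinetics: reaction with 30 uM PGE2 and 1 mM NAD+ (final), 20 nM enzyme, Tris-HCl pH 8 with Tween 20, after 15 min compound preincubation at room temperature. Fluorescence change, last versus first of five reads.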
# PNC inhibitor: inhibitors of perinucleolar compartment assembly | PC3M PTB-GFP, PNC prevalence imaging, 16 h; stronger effect = lower value | activity change (PNC), negative = inhibition, % at 10 µM | 140,000 compounds, 3.1% hits | AID 2417;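 active = readout at or below -70, meaning at least 70% loss of cells showing the perinucleolar compartment, a nuclear body marking cancer cells; inconclusive = readout between -30 and a set limit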
#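 PC3M cells stably expressing PTB-GFP, 750–1000 cells/well, treated 16 h at 37 °C with compound (23 nl of library stock), in duplicate. After paraformaldehyde fixation and Hoechst stain, imaged at 20x; PNC prevalence scored by image analysis.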
# ALDH1A1 block: blocks purified human ALDH1A1 activity; Potency, µM (top dose mostly 75.3 µM), hits mostly inhibitors; P00352; 220,000 compounds, 7.3% hits; Purified ALDH1A1, NADH fluorescence, propionaldehyde substrate
# A number is an active result; - = inactive; ? = inconclusive; . = no result shown; ! = a repeat was not active; [ ] = another dose, or the depositor's remark. Shown are actives, neighbours in structure and some others; about 11% of the full set was active somewhere. Unless noted, calls follow the shape of the dose curve; as a rule, active = well fitted inhibition curve with a large enough effect (not every such curve was filed as active); inconclusive = small, poorly fitted or top-dose-only effect, or another doubt; inactive = no such curve, though single readings can be large or run the other way.
SMILES,IMPase Li cell,IMPase inh,NPSR antagonist,HPGD block,PNC inhibitor,ALDH1A1 block
Cc1[nH]c2ccccc2c1SCCNC(=O)c1ccc(Br)o1,-,-,-,14µM,?,-
O=C(Nc1ccccc1)N(C1=NCCC1)c1ccccc1,.,.,-,.,.,.
Cn1c(=O)[nH]c(=O)c2c1nc(SCC(=O)O)n2CCc1ccccc1,-,-,-[7.67 µM],12.6µM,?,6.31µM
O=C(N[C@@H](Cc1c[nH]c2ccccc12)C(=O)NC1CC1)c1ccccc1Cl,-,-,-,-,-,-
CC(C)[C@H](NC(=O)c1ccccc1)C(=O)OCC(=O)NCCc1ccc(F)cc1,-,.,-,-,-134,-
CCCc1nc2sc3c(c2c(=O)n1NC(=O)c1ccco1)CC(C)(C)OC3,-,.,-,-,-,?
O=C(N/N=C/C1C(c2ccccc2)C1(Cl)Cl)c1cccc(Cl)c1 (stereo not given),-,-,?,-,-,7.1µM
CC(C)(C)c1ccc(-n2nc(C(N)=O)c(O)cc2=O)cc1,-,.,-,.,.,-
CCOC(=O)C1=C(c2ccccc2)NC(=O)NC1c1ccc(N(C)C)cc1 (stereo not given),-,-,-,-,-100.0,14.1µM
CCc1cc(C(=O)c2ccc(C)cc2)c(NC(=O)CCl)s1,-,-,-,-,-,2.5µM
COc1ccc(NC(=O)c2ccccc2NC(=O)c2ccco2)c(OC)c1,-,-,-,-,?,-
Cc1cccc(/C(N)=N/OC(=O)Cc2ccccc2)c1,-,.,-,.,.,-
COc1ccc(N2CCN(C(=O)c3ccc(NS(=O)(=O)c4ccccc4)cc3)CC2)cc1,-,-,-,-,-,-
CC1(C)Cc2nc3oc4c(N5CCOCC5)ncnc4c3cc2CO1,-,-,-,?,-109,?
CCOC(=O)/C=C1\SCC(=O)N1CC(=O)NCc1ccc(OC)c(OC)c1,-,.,-,.,.,-
COC(=O)c1cccc(NC(=O)c2cc(OC)c(OC)c(OC)c2Br)c1,-,.,-,?,-,40µM
O=C1c2ccccc2C(=O)N1CCCCSc1nnnn1-c1ccccc1,-,-,?,7.9µM,-,0.18µM
COCCSc1ccccc1C(=O)Nc1ccc(Cl)cn1,-,-,-,-,-,-
CC(C)(C)C1=C[C@@H](CO)C[C@@H](CO)C1,-,-,-,-,?,28.2µM
CC(=O)O[C@H]1CSC[C@H]1NC(=O)c1ccccc1,-,-,-,-,?,-
CC(C)n1c(SCC(=O)N2CCN(C(=O)c3ccco3)CC2)nc2c1c(=O)n(C)c(=O)n2C,.,.,-,.,.,.
O=C1S/C(=C\c2ccc(N3CCOCC3)o2)C(=O)N1Cc1ccc(F)cc1,-,-,?,?,-,8.9µM
COc1ccccc1NC(=O)c1nn(-c2ccc(Cl)cc2)ccc1=O,-,?,-,-,-,-
COc1cc2c(cc1OC)CN(C(=O)c1cc3ccccc3oc1=O)CC2,-,-,-,-,-,-
CCn1c(/C=C/N(C(C)=O)c2ccccc2)[n+](CCCS(=O)(=O)[O-])c2cc(Cl)c(Cl)cc21,-,.,-,.,.,-
SMILES,IMPase Li cell,IMPase inh,NPSR antagonist,HPGD block,PNC inhibitor,ALDH1A1 block
COCCCN(C(=S)NC(=O)C(C)(C)C)c1c(N)n(Cc2ccccc2)c(=O)[nH]c1=O,.,.,-,.,.,28µM
O=C(CNC(=O)c1ccc2c(c1)OCO2)N/N=C/c1cccc([N+](=O)[O-])c1,-,.,-,.,.,-
COc1cc(C2CC(=O)Oc3c(C(C)C)ccc(C)c32)cc(OC)c1OC (stereo not given),-,.,.,-,.,-
CC(C)c1ccc(CN2CCC(C(=O)NCc3cccnc3)CC2)cc1,-,-,-,-,-,?
Cc1nc2sccn2c(=O)c1S(=O)(=O)Nc1ccc(N2CCN(C)CC2)cc1,.,-,.,.,.,.
O=C(CSc1nnc(CNC(=O)c2cccs2)o1)NC1CCCC1,-,-,-,-,-100.0,-
COc1ccccc1C1=Nn2c(COc3ccccc3)nnc2SC1,-,.,-,.,.,14µM
CC(=O)COC(=O)C1CCN(S(=O)(=O)c2cc([N+](=O)[O-])ccc2Cl)CC1,.,.,-,.,.,.
O=C(Oc1ccnc2cc(Cl)ccc12)N1CCCCCC1,-,-,-,31.6µM,?,5.01µM
COc1ccc(/C=C2\SC(=NCc3ccccc3)NC2=O)cc1,-,-,-,?,-,-

# Compound activity (PubChem)
